The values that follow come from PubChem BioAssay.

The term viability denotes a read-out of living cells in per cent, often relative to untreated cells. For orientation: inhibition means the change of the read-out against control, counted positive when it falls.

Structures are written as SMILES. Results filed as inconclusive are left out. The source made the active and inactive calls.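 The calls were made as follows, unless noted: active = viability at or below 10% of carrier control in both of two separate runs; inconclusive = viability at or below 10% in only one of the two runs; inactive = the rest.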

Assay [1] can be described thus: reducers of endogenous Her2 protein level, primary screen, SKBR3 breast tumor cells, AlphaScreen, ATP viability (AID 461;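 active = Her2 level under about 52% in both replicate screens, with viability over 70% of control, limit read from the data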;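 as to Her2 level: lower value means less Her2 protein in the cells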;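 as to viability: percent of carrier control wells set as 100% viability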). Conditions: 18-24 h, measured here: SKBR3 viability, ATP luminescence, at 10 µM. (In general: In Alpha technology, singlet oxygen from a donor bead excites a nearby acceptor bead.)
The target of assay [2] is Receptor tyrosine-protein kinase erbB-2 (Homo sapiens) (UniProt P04626). Described as above. To be noted: 18-24 h, at 10 µM, stronger effect = lower value.
A short description of assay [3]: SK-BR-3 cell growth inhibitors, pilot screen, 24 h, human (AID 572).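 Also: compound exposure lasted between 18 and 24 h rather than exactly 24 h; 100% = carrier-treated control wells.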 Conditions: SK-BR-3 viability, CellTiter-Glo luminescence, at 10 µM, stronger effect = lower value.
Assay [4] is described as follows: HUVEC growth inhibition – cell-based, human, primary screen (AID 575;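 active = viability at or below 30% in both replicate assays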;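 also: 100% = median of untreated cell wells with 0.1% DMSO on each plate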). Conditions: HUVEC proliferation, CellTiter-Glo luminescence, 72 h; at 10 µM; stronger effect = lower value. (In general: ATP-based viability assays read luminescence as a measure of living cells.)
A short description of assay [5]: growth inhibitors of H69AR lung tumor, primary screen, human, duplicate replicates (AID 580;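 active = viability at or under a set limit in both replicates, limit being median viability minus 3 SD, cut at about 48% in these data, passing the limit was not always enough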;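 also: 100% = mean luminescence of untreated wells and 0% = no signal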). Conditions: H69AR lung tumor cells viability, ATP luminescence, 72 h; at 10 µM; stronger effect = lower value.
The nature of assay [6]: reversal of MRP1-mediated doxorubicin resistance, pilot screen, H69AR cells, doxorubicin co-treatment (AID 601;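 active = viability loss from added drug above about 55%, and viability with drug at most 40%, in both replicates, limit read from the data, passing the limit was not always enough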). Conditions: CellTiter-Glo, 72 h, at 10 µM; for differential viability (reversal): stronger effect = higher value.
Assay [7] can be described thus: 384-well plate pilot, post-Golgi transport modulator project, inhibition of yeast transport mutant growth (AID 636; in the data active = inhibition above about 31%). To be noted: absorbance 615 nm, about 18 h, stronger effect = higher value.
Assay [8] can be described thus: growth suppression of yeast trafficking mutant, preliminary HTS, modulators of trafficking downstream of Golgi apparatus project, 1536-format plate, OD 615 nm (AID 637; in the data active = inhibition above about 30%). Conditions: yeast transport mutant growth, absorbance 615 nm, 18 h; stronger effect = higher value.
Assay [9] is described as follows: OD615 S. cerevisiae growth inhibition, permissive medium, pilot counter-assay, permissive growth control for S. cerevisiae lifespan shortening project (AID 705;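 active = growth inhibition above 25% in both replicates, a cutoff set 3 SD above the mean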). Conditions: OD615, 24 h, at 10 µM, stronger effect = higher value.
Assay [10] can be described thus: Restrictive medium S. cerevisiae growth inhibition, OD615, pilot screen of yeast lifespan reduction project, restrictive growth control (AID 706;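 active = growth inhibition above a set limit, 3 SD over mean compound inhibition, in both replicates, cut at about 43% in these data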;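 also: modified DeaD lifespan yeast strain shifted to restrictive glucose medium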). To be noted: OD615, 48 h, at 10 µM, stronger effect = higher value.
The nature of assay [11]: viability gain of MRP-1-high H69AR cells under doxorubicin, pilot screen, MRP-1 activator project, CellTiter-Glo, duplicate (AID 807;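 active = viability increase at or above a cutoff of the median across tested compounds plus 3 SD, cut at about 8.5% in these data, passing the limit was not always enough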;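 also: compound pretreatment 18-22 h then 72 h combined with doxorubicin; 0% = doxorubicin alone and 100% = vehicle without doxorubicin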). To be noted: H69AR viability with doxorubicin, CellTiter-Glo luminescence; at 10 µM; stronger effect = higher value.
A short description of assay [12]: growth suppression of beta-catenin knockout HCT116, pilot screen, human colon tumor cells (AID 823;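 active = cell viability at or below a set limit in both duplicate runs, the limit being the all-compound median minus 4 SD, cut at about 23% in these data, passing the limit was not always enough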;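 also: 0% = wells killed by 20 µM Hyamine and 100% = untreated DMSO cell wells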). To be noted: CellTiter-Glo, 60 h, at 10 µM, stronger effect = lower value.
A short description of assay [13]: growth suppression of PTEN-deleted HCT116, pilot screen, cell-based, HCT116 clonal line, CellTiter-Glo (AID 824;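 active = viability at or below 27.92% in each of two runs, the all-compound median minus 4 SD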;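 also: 0% = 20 µM Hyamine control and 100% = vehicle cell control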). Conditions: 60 h, at 10 µM, stronger effect = lower value.
Assay [14] can be described thus: inhibitors of the yeast RAM network, pilot screen, dse1pr::URA3 reporter, 5-FOA selection (AID 869;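 active = inhibition over a set limit, the all-compound mean plus 3 SD, in both replicate runs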;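 also: 0% = DMSO wells with no growth and 100% = 10 µM 1-NA-PP1 with full growth; RAM network block rescues cells from 5-FOA so hits raise OD615 growth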). Conditions: S. cerevisiae dse1pr::URA3 5-FOA growth, OD615, 2 d; at 10 µM; stronger effect = higher value; strain carries analog-sensitive mutant Cbk1 kinase.
Assay [15] in a line: RAM signaling pathway blockade in yeast – S. cerevisiae, Pdr1DBD-CYC8 efflux-inhibited sensitized strain, primary screen (AID 1298;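 active = RAM network inhibition above 8.4% in each of two replicates, 3 SD over the compound average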;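 also: 0% = DMSO untreated cells without growth and 100% = 10 µM 1-NA-PP1 full growth; higher means more yeast growth rescued from 5-FOA killing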). To be noted: S. cerevisiae cbk1-as DSE1-URA3 strain, 5-FOA growth OD615, 2 d; at 50 µM; stronger effect = higher value.
Setting [16] is: H69AR cells + 2 uM doxorubicin, measured here: viability with 2 uM doxorubicin, stronger effect = lower value.
The mark [17] stands for this setting: H69AR cells, compound alone cytotoxicity.

Chain of Receptor tyrosine-protein kinase erbB-2 (Homo sapiens) (P04626 whole entry, looked up): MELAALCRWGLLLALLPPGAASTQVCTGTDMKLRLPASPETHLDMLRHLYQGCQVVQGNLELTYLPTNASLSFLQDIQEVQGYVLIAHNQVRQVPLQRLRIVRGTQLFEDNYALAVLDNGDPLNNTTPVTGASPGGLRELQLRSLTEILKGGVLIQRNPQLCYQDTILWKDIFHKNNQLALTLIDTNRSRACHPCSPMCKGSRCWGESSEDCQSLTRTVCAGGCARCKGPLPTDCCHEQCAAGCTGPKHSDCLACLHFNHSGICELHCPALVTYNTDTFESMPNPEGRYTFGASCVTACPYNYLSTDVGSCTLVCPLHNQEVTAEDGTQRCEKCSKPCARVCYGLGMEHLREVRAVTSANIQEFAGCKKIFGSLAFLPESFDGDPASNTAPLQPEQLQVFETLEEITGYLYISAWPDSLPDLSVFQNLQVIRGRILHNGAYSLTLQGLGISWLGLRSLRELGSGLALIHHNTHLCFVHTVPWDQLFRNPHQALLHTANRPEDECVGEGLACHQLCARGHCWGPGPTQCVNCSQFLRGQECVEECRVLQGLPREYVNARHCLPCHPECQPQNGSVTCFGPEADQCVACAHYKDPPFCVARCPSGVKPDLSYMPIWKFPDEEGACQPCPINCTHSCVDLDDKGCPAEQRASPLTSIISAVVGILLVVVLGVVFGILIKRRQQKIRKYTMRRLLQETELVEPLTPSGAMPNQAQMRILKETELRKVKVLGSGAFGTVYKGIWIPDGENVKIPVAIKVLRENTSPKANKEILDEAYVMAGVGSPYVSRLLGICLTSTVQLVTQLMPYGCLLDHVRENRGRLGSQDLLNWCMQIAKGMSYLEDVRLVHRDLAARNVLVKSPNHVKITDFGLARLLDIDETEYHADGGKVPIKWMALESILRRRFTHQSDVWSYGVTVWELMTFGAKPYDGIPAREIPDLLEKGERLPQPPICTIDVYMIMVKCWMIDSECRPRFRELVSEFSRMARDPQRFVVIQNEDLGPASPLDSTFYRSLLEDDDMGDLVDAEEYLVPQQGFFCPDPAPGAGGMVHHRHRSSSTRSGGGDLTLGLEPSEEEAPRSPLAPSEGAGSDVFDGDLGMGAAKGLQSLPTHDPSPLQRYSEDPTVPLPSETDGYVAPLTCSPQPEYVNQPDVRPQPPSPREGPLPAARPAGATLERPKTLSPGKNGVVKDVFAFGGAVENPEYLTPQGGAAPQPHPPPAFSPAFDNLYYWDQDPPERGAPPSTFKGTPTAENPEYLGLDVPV

In the case of `COC(=O)CSc1nnc(-c2ccncc2)o1`, the viability in assay [1] is 116%; in assay [3], 116% (inactive); in assay [4], 105% (inactive); in assay [5], 95% (inactive); in assay [6] (setting [16]) it was 87%; in [6] (setting [17]) it was 95%. Besides, the viability in assay [12] was 93.2% (inactive); in assay [13], 94.2% (inactive). Also, the Her2 level in assay [2] was 127% (inactive). Further, the differential viability (reversal) in assay [6] (H69AR cells + 2 uM doxorubicin) was 7.96% (inactive). Further, the inhibition in assay [7] was -3.25% (inactive); in assay [8] it was -7.33% (inactive); in [14] it was 0.9% (inactive). The growth inhibition is -2.71% (inactive) in assay [9] and -17.9% (inactive) in assay [10]. For the same compound, the viability increase in [11] is -2.71% (inactive). Further, in assay [15], the RAM network inhibition was 0.67% (inactive).

`CCSC1=C(C#N)C(c2ccccc2OC)CC(=O)N1` (stereo not drawn): the viability is 92% in assay [1]; 92% (inactive) in [3]; 86.3% (inactive) in assay [4]; 99.8% (inactive) in assay [5]; 92.8% in assay [6] (setting [16]); 99.8% in assay [6] (setting [17]). Besides, the results for the viability in [12] and in assay [13] were 94.1% (inactive) and 91.6% (inactive), respectively. Besides, the Her2 level in assay [2] was 97.5% (inactive). The differential viability (reversal) in [6] (H69AR cells + 2 uM doxorubicin) was 6.97% (inactive). Also, the inhibition in [7] is -1.73% (inactive); in assay [8] it was -2.33% (inactive); in assay [14], 1.78% (inactive). For the same compound, the growth inhibition is -3.36% (inactive) in assay [9] and 0.71% (inactive) in assay [10]. Besides, the viability increase in assay [11] was 0.28% (inactive). For the same compound, the RAM network inhibition in [15] was 1.8% (inactive).

On to `Cc1nc2ccccc2c2oc(C(=O)N3CCN(C(=O)c4ccco4)CC3)cc12`, for which the viability in assay [1] is 79%; in assay [3] it was 79% (inactive); in assay [4], 87.4% (inactive); in assay [5], 83.1% (inactive); in assay [6] (setting [16]) it was 83.4%; in assay [6] (setting [17]) it was 83.1%. Also, the viability in assay [12] is 101% (inactive); in assay [13], 107% (inactive). The Her2 level in assay [2] is 95.5% (inactive). Besides, the differential viability (reversal) in assay [6] (H69AR cells + 2 uM doxorubicin) was -0.275% (inactive). Further, the inhibition in assay [7] is -2.69% (inactive); in assay [8], 1.67% (inactive); in [14] it was 0.195% (inactive). Moreover, the growth inhibition in [9] was -6.06% (inactive); in [10], 2.71% (inactive). The viability increase in assay [11] is -5.18% (inactive). Further, in assay [15], the RAM network inhibition is 2.11% (inactive).

Consider `CC(=O)c1c(OC(=O)c2ccco2)c2ccccc2n1C`, for which the viability in assay [1] was 91%; in assay [3], 91% (inactive); in assay [4], 74.6% (inactive); in [5], 75.3% (inactive); in assay [6] (setting [16]), 83.8%; in assay [6] (setting [17]), 75.3%. In addition, the viability in [12] was 75.1% (inactive); in assay [13] it was 91.3% (inactive). For the same compound, the Her2 level in assay [2] is 102% (inactive). The differential viability (reversal) in assay [6] (H69AR cells + 2 uM doxorubicin) is -8.43% (inactive). Also, the inhibition in [7] was -0.64% (inactive); in assay [8], -8.83% (inactive); in assay [14], 0.15% (inactive). The growth inhibition was -14.2% (inactive) in assay [9] and -7.23% (inactive) in assay [10]. Moreover, the viability increase in assay [11] was -4.82% (inactive). Moreover, the RAM network inhibition in assay [15] was 1.13% (inactive).

For the compound `Cc1cc2nc(-c3ccco3)cc(C(F)(F)F)n2n1`, the viability in [1] is 93.5%; in [3], 93.5% (inactive); in [4] it was 102% (inactive); in assay [5] it was 93.3% (inactive); in assay [6] (setting [16]), 86.6%; in [6] (setting [17]), 93.3%. The viability in assay [12] and in assay [13] was 105% (inactive) in each case. The Her2 level in [2] is 90% (inactive). The differential viability (reversal) in [6] (H69AR cells + 2 uM doxorubicin) was 6.71% (inactive). Besides, the figures for the inhibition in [7], in assay [8] and in assay [14] were 1.28% (inactive), 8.17% (inactive) and 1.89% (inactive), respectively. Also, the growth inhibition is -17.4% (inactive) in [9] and -8.99% (inactive) in [10]. Besides, the viability increase in assay [11] was 1.14% (inactive). In [15], the RAM network inhibition was 2.83% (inactive).

`CN(C)CCN1C(=O)C(O)=C(C(=O)c2cc3ccccc3o2)C1c1ccc(N(C)C)cc1` (stereo not drawn): the viability was 98.5% in [1]; 98.5% (inactive) in assay [3]; 94.1% (inactive) in assay [4]; 90.2% (inactive) in assay [5]; 88.5% in assay [6] (setting [16]); 90.2% in assay [6] (setting [17]). Besides, the results for the viability in assay [12] and in [13] were 105% (inactive) and 103% (inactive), respectively. Moreover, in assay [2], the Her2 level is 105% (inactive). Further, the differential viability (reversal) in [6] (H69AR cells + 2 uM doxorubicin) is 1.66% (inactive). For the same compound, the inhibition was -3.47% (inactive) in assay [7], 1.17% (inactive) in [8] and 0.685% (inactive) in assay [14]. Further, the growth inhibition is -14.2% (inactive) in assay [9] and -14.1% (inactive) in [10]. Further, the viability increase in [11] is -0.2% (inactive). In addition, in [15], the RAM network inhibition was 2.42% (inactive).

In the case of `Cc1cccc(NC(=O)c2ccccc2O)c1C`, the viability in assay [1] was 60%; in assay [3] it was 60% (inactive); in assay [4], 59.2% (inactive); in assay [5] it was 93.3% (inactive); in assay [6] (setting [16]) it was 88.4%; in assay [6] (setting [17]) it was 93.3%. For the same compound, the figures for the viability in [12] and in [13] were 86.5% (inactive) and 86.3% (inactive), respectively. Moreover, the Her2 level in assay [2] was 75.5% (inactive). Further, the differential viability (reversal) in assay [6] (H69AR cells + 2 uM doxorubicin) is 4.91% (inactive). Further, the inhibition in [7] was -5.95% (inactive); in [8] it was -3.61% (inactive); in assay [14], 1.33% (inactive). For the same compound, the growth inhibition was 2.66% (inactive) in assay [9] and 1.19% (inactive) in [10]. In assay [11], the viability increase is -1.89% (inactive). Further, in [15], the RAM network inhibition is 2.03% (inactive).

Consider `Cc1cc(NC(=O)CS(=O)(=O)c2cn(Cc3cccc(F)c3)c3ccccc23)no1`, for which the viability in assay [1] was 124%; in [3], 124% (inactive); in [4], 69.7% (inactive); in assay [5] it was 92.7% (inactive); in assay [6] (setting [16]), 88.7%; in assay [6] (setting [17]), 92.7%. Also, the viability is 65.8% (inactive) in assay [12] and 72.2% (inactive) in [13]. In addition, the Her2 level in assay [2] is 75.5% (inactive). In assay [6] (H69AR cells + 2 uM doxorubicin), the differential viability (reversal) was 3.98% (inactive). In addition, the inhibition in assay [7] is -6.62% (inactive); in assay [8], -4.67% (inactive); in assay [14], 1.3% (inactive). Moreover, the growth inhibition in assay [9] was -5.79% (inactive); in assay [10], -24.3% (inactive). Also, in [11], the viability increase is -1.03% (inactive). Besides, the RAM network inhibition in [15] was 5.39% (inactive).

`COc1ccccc1CNC(=O)CCn1c(=O)[nH]c2ccsc2c1=O`: the viability in assay [1] is 97.5%; in assay [3] it was 97.5% (inactive); in assay [4] it was 114% (inactive); in assay [5] it was 93.9% (inactive); in assay [6] (setting [16]), 88.9%; in [6] (setting [17]) it was 93.9%. Besides, the viability in assay [12] is 101% (inactive); in assay [13], 99.4% (inactive). Moreover, the Her2 level in assay [2] is 102% (inactive). In addition, in assay [6] (H69AR cells + 2 uM doxorubicin), the differential viability (reversal) was 4.96% (inactive). Also, the inhibition in assay [7] is -7.97% (inactive); in [8], 2.17% (inactive); in [14], 1.01% (inactive). The growth inhibition in assay [9] was -21% (inactive); in assay [10] it was -14.4% (inactive). Besides, the viability increase in assay [11] was -0.23% (inactive). The RAM network inhibition in assay [15] was 4.41% (inactive).
